Test results: the supplement of paper PMC10646978
± gives the standard deviation.

Assays:
Settings in all cases: modulator concentration 10 µM
[1] = tested on: RAW-Dual (murine macrophage reporter line); assay: NF-kB reporter (SEAP) activity fold change vs agonist alone; higher = enhanced NF-kB activity
In short: (§1)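 In 384-well plates holding 50 000 RAW-Dual murine macrophage reporter cells per well, compound at 10 μM final was pre-incubated for 1 hour at 37 °C, after which a PRR agonist was added overnight. Supernatant SEAP read with QUANTI-Blue at 620 nm absorbance reported NF-κB, and Lucia luciferase read with QUANTI-Luc luminescence reported IRF. Fold change values come from dividing each reporter signal by the mean of agonist-only control wells on the same plate, averaged over replicate plates with propagated errors.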

[2] = tested on: RAW-Dual (murine macrophage reporter line); assay: IRF reporter (Lucia luciferase) activity fold change vs agonist alone; higher = enhanced IRF activity
In short: as §1

[3] = tested on: RAW-Dual (murine macrophage reporter line); assay: viability score (confluency relative to resting cells, overnight) (fraction); higher = more viable, active = viable (0.7 or more)
In short: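 Compound was added at a final 10 μM to RAW-Dual macrophages in 384-well plates and left overnight. Confluency was imaged with IncuCyte, and two masks were generated in IncuCyte software over all imaged wells. Each viability score is confluency relative to resting cells, and a compound met the cutoff only when both masks were above 70% of resting cells.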

[4] = agonist: CpG ODN 1826 0.5 ug/mL

Compound | NF-kB reporter [1, 4] | NF-kB reporter ([1]; agonist: LPS 0.1 ug/mL) | NF-kB reporter ([1]; agonist: MPLA […]) | IRF reporter ([2]; agonist: 3'3'-cGAMP 10 ug/mL) | IRF reporter ([2]; agonist: LPS 0.1 ug/mL) | IRF reporter ([2]; agonist: MPLA […]) | viability score [3]
COc1ccc(Nc2nc(N3CCCC(C)C3)nc3[nH]ncc23)cc1 (stereo unspecified) | 0.608 ± 0.03 | 0.617 ± 0.051 | 0.768 ± 0.048 | 0.623 ± 0.045 | 0.905 ± 0.21 | 1.32 ± 0.46 | 0.264 (inactive)
O=C(NC1CCN(c2ncnc3c2CCCC3)CC1)c1ccc(=O)[nH]c1 | 1.09 ± 0.13 | 1.09 ± 0.11 | 0.949 ± 0.057 | 0.957 ± 0.096 | 1.24 ± 0.11 | 1.07 ± 0.1 | 1.02 (active)
CN1CCC2(CC1)NC(=O)N(CC(=O)N1CCc3ccccc31)C2=O | 0.927 ± 0.094 | 1.14 ± 0.096 | 0.942 ± 0.11 | 1.01 ± 0.063 | 1.18 ± 0.14 | 1.2 ± 0.1 | 1.02 (active)
NC(=O)NCC(N)C(=O)O (stereo unspecified) | 0.988 ± 0.082 | 1.02 ± 0.09 | 0.969 ± 0.022 | 0.959 ± 0.053 | 0.963 ± 0.12 | 1.02 ± 0.1 | 0.994 (active)
COc1ccc(-c2csc(NC(=O)C3CC3)n2)cc1 | 1.1 ± 0.064 | 0.958 ± 0.078 | 1.05 ± 0.032 | 0.876 ± 0.032 | 1.05 ± 0.08 | 1.13 ± 0.26 | 0.988 (active)
Cl.Nc1ccn([C@@H]2O[C@H](CO)[C@@H](O)C2(F)F)c(=O)n1 | 1.3 ± 0.31 | 0.921 ± 0.05 | 1.29 ± 0.087 | 1.25 ± 0.063 | 1.51 ± 0.17 | 1.32 ± 0.21 | 0.173 (inactive)
Cc1n[nH]c(C)c1S(=O)(=O)N1CCCN(C(=O)Cc2ccccc2Cl)CC1 | 1.03 ± 0.051 | 1.14 ± 0.11 | 1 ± 0.18 | 1.05 ± 0.053 | 1.21 ± 0.074 | 1.26 ± 0.11 | 0.979 (active)
O=C(NCC(F)(F)F)c1ccc(OCC2CCOCC2)nc1 | 0.911 ± 0.044 | 0.87 ± 0.093 | 1.09 ± 0.064 | 0.937 ± 0.044 | 1.3 ± 0.24 | 1.51 ± 0.46 | 0.993 (active)
CN(C)[C@@H]1C(O)=C(C(N)=O)C(=O)[C@@]2(O)C(O)=C3C(=O)c4c(O)ccc(Cl)c4[C@@H](O)[C@H]3C[C@@H]12.Cl | 1.29 ± 0.098 | 0.965 ± 0.055 | 1.17 ± 0.038 | 0.728 ± 0.048 | 0.971 ± 0.068 | 0.828 ± 0.12 | 0.984 (active)
c1ccc(CN2CCN(c3cc(-c4cccnc4)n[nH]3)CC2)cc1 | 0.805 ± 0.043 | 1.06 ± 0.096 | 1.21 ± 0.092 | 1.09 ± 0.051 | 1.37 ± 0.31 | 1.56 ± 0.59 | 0.98 (active)
COc1cc2nccc(Oc3ccc(NC(=O)C4(C(=O)Nc5ccc(F)cc5)CC4)cc3)c2cc1OC.O=C(O)C[C@H](O)C(=O)O | 0.56 ± 0.046 | 0.51 ± 0.026 | 0.696 ± 0.019 | 0.103 ± 0.0071 | 0.317 ± 0.031 | 0.337 ± 0.027 | 0.842 (active)
COCCNCCOc1cc(C)c(Cl)c(C)c1 | 0.908 ± 0.078 | 0.952 ± 0.045 | 0.932 ± 0.085 | 0.947 ± 0.049 | 1.52 ± 0.098 | 1.67 ± 0.17 | 0.974 (active)
CCOCC(=O)Nc1ccc(N2CCCCC2=O)c(C)c1 | 0.884 ± 0.11 | 0.79 ± 0.11 | 0.828 ± 0.16 | 0.899 ± 0.12 | 1.06 ± 0.14 | 1 ± 0.3 | 0.93 (active)
